Structures are written as SMILES. The panel holds about 83,000 compounds, 20% with a hit somewhere; the sample as a whole holds those more often.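 The test compound was applied at a single concentration to cells in 96-well plates for 48 hours, and percent growth was recorded.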 Unmarked numbers belong to inactive results. Active and inactive are the calls of the source. Rule for the calls: active = growth percent below 10; inactive = the rest.

Test systems include T-47D breast; BT-549 breast; MDA-MB-435 melanoma; SW-620 colon; MCF7 breast; HCT-116 colon; HCC-2998 colon; KM12 colon.
Test in all cases: NCI-60 one-dose screen, 48 h (100 = growth as untreated, 0 = no growth, -100 = all killed)
Common to all, as to conditions: 10 µM unless noted

In the case of `O=c1cc(-c2nccc3c2[nH]c2ccccc23)c2cc(Cl)ccc2o1`, the growth in the test with T-47D breast is 59.4%; in the test with BT-549 breast, 36.1%; in the test with MDA-MB-435 melanoma, 1.21% (active); with SW-620 colon, 34.3%; in the test with MCF7 breast, 27.2%; in the test with HCT-116 colon, 8.73% (active). Moreover, the growth with HCC-2998 colon was 74.2%; in the test with KM12 colon it was 29%.

With `CCOc1ccccc1NC(=O)CCC(=O)OC`, the growth in the test with T-47D breast was 88.7%; in the test on BT-549 breast it was 106%; in the test on MDA-MB-435 melanoma, 102%; with SW-620 colon, 104%; with MCF7 breast, 90.4%; in the test with HCT-116 colon, 97.5%. Moreover, the growth is 99.5% in the test with HCC-2998 colon and 100% with KM12 colon.

Take `O=C(CN1C(=O)c2ccccc2S1(=O)=O)Nc1nc(-c2cc3ccccc3oc2=O)cs1`: the growth with T-47D breast is 98.7%; in the test with BT-549 breast, 105%; in the test with MDA-MB-435 melanoma it was 104%; in the test on SW-620 colon it was 103%; in the test on MCF7 breast it was 96.6%; in the test with HCT-116 colon, 104%. Further, the growth with HCC-2998 colon is 102%; in the test on KM12 colon, 101%.

On to `COc1cc(OCc2cccc(-c3ccccc3)c2C)cc(OC)c1CN1CCCCC1C(=O)NCCOCCOCCN` (stereo not given), for which the growth with T-47D breast is 71.2%; with BT-549 breast, 84.7%; with MDA-MB-435 melanoma, -72.8% (active); with SW-620 colon, 61.2%; in the test on MCF7 breast, 51.3%; with HCT-116 colon it was 22.8%. Moreover, the values for the growth with HCC-2998 colon and in the test with KM12 colon were 88% and 78.9%, respectively.

As to `N#C/C(=C\c1cccc2cnccc12)N1N=NC2C=CC=CC21` (stereo not given), the growth in the test on T-47D breast is 23.8%; in the test with BT-549 breast it was 41.6%; with MDA-MB-435 melanoma, 9.28% (active); in the test on SW-620 colon it was 13.1%; with MCF7 breast it was 13.6%; in the test with HCT-116 colon, 14.2%. Further, the growth with HCC-2998 colon is 91.7%; in the test on KM12 colon it was 43.5%.

As for `CCN1C(=O)N(CC)C2C1NN=c1s/c(=C\c3ccc(F)cc3)c(=O)n12` (stereo not given), the growth with T-47D breast was 57.8%; with BT-549 breast, 14.5%; in the test with MDA-MB-435 melanoma it was -38.8% (active); in the test on SW-620 colon it was 19.6%; in the test with MCF7 breast, 18.2%; in the test with HCT-116 colon, 13.6%. In addition, the growth was 18.8% in the test with HCC-2998 colon and 7.33% (active) in the test with KM12 colon.

`NS(=O)(=O)Oc1cccc(-c2nc3sccn3c2-c2ccccc2)c1`: the growth was 36.2% in the test on T-47D breast; 54% in the test with BT-549 breast; 3.29% (active) in the test with MDA-MB-435 melanoma; 35.5% in the test with SW-620 colon; 26.1% in the test with MCF7 breast; 23.5% with HCT-116 colon. Further, the growth in the test on HCC-2998 colon is 87.4%; in the test with KM12 colon, 48.4%.

On to `Cc1ccc(OCCOCCOCCOCCOc2ccc(C)n(O)c2=S)c(=S)n1O`, for which the growth with T-47D breast was 8.09% (active); in the test with BT-549 breast, 14.1%; in the test on MDA-MB-435 melanoma it was 29.4%; in the test with SW-620 colon, 25.7%; in the test on MCF7 breast, 10.1%; with HCT-116 colon, 14.3%. Also, the growth in the test with HCC-2998 colon was 5.72% (active); with KM12 colon, 18.6%.

For `CCN1CCN(CCOc2ccc(CNc3ccc4nc(CCC5CCCCC5)[nH]c4c3)cc2)CC1`, the growth in the test on T-47D breast is -8.02% (active); in the test on BT-549 breast, 65.6%; in the test with MDA-MB-435 melanoma, -17.8% (active); in the test with SW-620 colon, 22.1%; in the test on MCF7 breast, 3.86% (active); with HCT-116 colon it was 17.9%. The growth in the test with HCC-2998 colon was 4.19% (active); with KM12 colon it was 47.1%.

Regarding `c1ccc(-c2nc(N3CCNCC3)c3oc(-c4ccccc4)nc3n2)cc1`, the growth in the test on T-47D breast is -41.9% (active); with BT-549 breast, 106%; in the test with MDA-MB-435 melanoma, -93.9% (active); in the test on SW-620 colon it was -77.7% (active); with MCF7 breast it was -62.3% (active); with HCT-116 colon, -31.7% (active). Moreover, the figures for the growth in the test on HCC-2998 colon and with KM12 colon were -87.5% (active) and -75.4% (active), respectively.

On to `Cc1ccc(-c2nc(C#N)c(S(=O)(=O)n3nc(C)cc3N)o2)cc1`, for which the growth in the test on T-47D breast was 55.2%; with BT-549 breast, 80.4%; in the test with MDA-MB-435 melanoma, 96.2%; in the test on SW-620 colon, 15%; in the test on MCF7 breast, 88.2%; in the test on HCT-116 colon, 65.5%. Further, the growth with HCC-2998 colon is 110%; in the test on KM12 colon, 92.8%.

As for `NC(=N\N=C/c1ccc(Cl)cc1Cl)/C(N)=N\N=C/c1ccc(Cl)cc1Cl`, the growth with T-47D breast was 10.8%; with BT-549 breast, 111%; in the test on MDA-MB-435 melanoma, 82.6%; with SW-620 colon it was 63.4%; with MCF7 breast it was 87%; in the test with HCT-116 colon it was 21.9%. Moreover, the figures for the growth with HCC-2998 colon and with KM12 colon were 88.8% and 84%, respectively.

Turning to `C#CC(F)(F)[C@]1(O)CCC2C3CCC4=CC(=O)CCC4=C3[C@@H](c3ccc(N(C)C)cc3)C[C@@]21C` (stereo not given in full), the growth with T-47D breast was 44%; in the test on BT-549 breast, 88.7%; in the test on MDA-MB-435 melanoma, 103%; in the test with SW-620 colon, 103%; in the test on MCF7 breast, 57.8%; in the test with HCT-116 colon, 71.2%. Also, the figures for the growth with HCC-2998 colon and in the test on KM12 colon were 111% and 99.3%, respectively.

On to `OC1CSSC1Cn1cnc2c(Nc3ccc(F)c(Cl)c3)ncnc21` (stereo not given), for which the growth with T-47D breast was 61.4%; with BT-549 breast, 119%; in the test on MDA-MB-435 melanoma, 63.8%; in the test on SW-620 colon it was 104%; with MCF7 breast, 45.7%; with HCT-116 colon, 74.7%. Besides, the growth in the test with HCC-2998 colon was 96.4%; in the test on KM12 colon, 73.2%.

`COc1ccc(N/N=C/c2ccc3c(c2)Sc2ccccc2N3C)cc1`: the growth with T-47D breast was 51.9%; in the test on BT-549 breast, 96.1%; in the test with MDA-MB-435 melanoma it was 17.6%; with SW-620 colon it was 27.1%; with MCF7 breast, 32.3%; in the test on HCT-116 colon, 53.6%. In addition, the growth with HCC-2998 colon is 85%; in the test on KM12 colon it was 16.9%.

These data come from PubChem BioAssay (NCI).
